Screening results (PubChem BioAssay)
Only some compounds are listed: those with a hit (about 4.5% of all), similar ones and a draw of the others.
GDH-TPI counter-1 – counter-screen for M. tuberculosis FBA inhibitors: GDH-TPI coupled enzymes; GDH-TPI coupled enzyme counterscreen, NADH absorbance; inhibition, % at 4.8 µM; 360,000 compounds, 1.2% hits; AID 588335; in the data active = inhibition above about 30%;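 note: 0% = DMSO wells and 100% = wells lacking the enzyme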
PfHsp40 yeast – restores yeast growth despite PfHsp40 toxicity; S. cerevisiae expressing PfHsp40, growth rescue, ATP luminescence; growth rescue, % at 12.5 µM; 340,000 compounds, 0.68% hits; AID 504582; in the data active = growth rescue above about 28%, passing the limit was not always enough;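 note: yeast W303a lacking pdr1 and pdr3 grown in galactose medium; growth measured after three days at 30 °C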
PrPC TRFRET – inhibitors of human cell surface prion protein PrPC; P04156; TR-FRET read-out; inhibition, % at 13.8 µM; 370,000 compounds, 0.43% hits; in the data active = inhibition above about 24%; note: 0% = median of the test wells and 100% = reference compound wells
BJeLR viability – kills HRASV12-expressing BJeLR cells. BJeLR (HRASV12) viability, CellTiter-Glo ATP luminescence, 48 h. inhibition, % (no concentration beside the values). 300,000 compounds, 0.17% hits. AID 1554; in the data active = inhibition above about 50%
Mtb FBA inh – Mtb fructose-bisphosphate aldolase inhibition. P9WQA3. 360,000 compounds, 2.3% hits. inhibition, % at 1 µM. purified M. tuberculosis FBA, fluorescence read-out;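 note: 0% = vehicle and 100% = reference inhibitor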
Target sequence (P9WQA3 whole entry, looked up): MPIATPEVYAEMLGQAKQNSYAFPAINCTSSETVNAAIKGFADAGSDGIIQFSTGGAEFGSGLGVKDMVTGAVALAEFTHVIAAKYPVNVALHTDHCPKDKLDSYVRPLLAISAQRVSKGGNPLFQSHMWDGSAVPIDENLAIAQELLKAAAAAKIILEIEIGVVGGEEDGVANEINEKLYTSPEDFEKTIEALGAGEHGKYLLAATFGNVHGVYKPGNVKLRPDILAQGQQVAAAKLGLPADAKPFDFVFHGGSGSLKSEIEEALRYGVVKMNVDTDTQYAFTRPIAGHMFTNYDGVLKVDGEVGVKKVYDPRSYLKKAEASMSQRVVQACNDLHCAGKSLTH
PrP UTR inh – inhibition of PrP 5' UTR reporter expression | cell-based PrP 5' UTR mRNA reporter, plate reader | 340,000 compounds, 0.35% hits | inhibition, % (no concentration beside the values) | AID 488862; in the data active = inhibition above about 52%; note: 0 = median of the neutral control wells
Mtb FBA inh conf – Mtb FBA inhibition, confirmed | shares compounds with Mtb FBA inh | purified M. tuberculosis FBA, fluorescence read-out | inhibition, % at 1 µM | 5,600 compounds, 78% hits;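 note: 0% = vehicle wells and 100% = reference inhibitor wells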
GDH-TPI counter-2 – counter-screen for M. tuberculosis FBA inhibitors: GDH-TPI coupled enzyme inhibition. shares compounds with Mtb FBA inh. GDH-TPI coupled enzyme counterscreen, fluorescence. inhibition, % at 1 µM. 5,600 compounds, 81% hits. AID 652141; in the data active = inhibition above about 10%
GDH-TPI dose – counter-screen for M. tuberculosis FBA inhibitors: GDH-TPI dose response; GDH-TPI coupled enzyme assay, fluorescence, artifact counterscreen; shares compounds with Mtb FBA inh; AID 652145; 170 compounds, 79% hits; IC50, µM; call rule not given here
The depositor's hits bear a star; nt = no result given; + = active, no number. Cut-off read from the data, not from the text of the source, unless noted: active = inhibition above about 27%; inactive = the rest.

SMILES	GDH-TPI counter-1	PfHsp40 yeast	PrPC TRFRET	BJeLR viability	Mtb FBA inh	PrP UTR inh	Mtb FBA inh conf	GDH-TPI counter-2	others
Cc1nc2oc3c(=O)[nH]cnc3c2c2c1COC(C)(C)C2	4.9	0.8	6.9	-4.9	44.0*	-6.7	13.2	-4.7	GDH-TPI dose=4.75*
Cc1cc(=O)oc2cc(NC(=O)CN3C(=O)NC(C)(c4ccccc4)C3=O)ccc12 (stereo not given)	11.4	0.1	-5.0	9.4	61.1*	-28.3	136.9*	103.0*
CCOC(=O)c1sc2nc(C)nc(NCCc3ccccn3)c2c1C	2.9	4.0	5.8	10.3	71.2*	4.1	22.2	12.5*
COc1c(C)cc(C(O)c2ncc(-c3cccc4ccccc34)[nH]2)cc1C (stereo not given)	0.9	nt	-0.1	nt	35.2*	nt	+	+
Cc1ccc(OCC(=O)N/N=C/c2ccccc2)c([N+](=O)[O-])c1	-1.3	-0.4	6.0	3.7	2.3	-14.5	nt	nt
COC(=O)c1ccccc1NC(=O)C(C)Oc1ccccc1 (stereo not given)	4.3	1.9	-1.6	nt	0.6	1.0	nt	nt
O=C(COc1ncnc2scc(-c3ccc(Cl)cc3)c12)NCc1ccco1	0.8	0.0	-1.5	1.0	82.6*	-20.3	4.8	-2.4
COc1ccc(/C=C(/C#N)C(=O)Nc2ccccc2C)cc1C(=O)O	24.8	-0.7	2.0	0.5	-4.6	-13.9	nt	nt
CCN1CCSc2ccc(C(=O)NCc3cccc(F)c3)cc21	3.9	1.5	9.6	-1.0	48.6*	-15.1	+	162.2*
CC1CCN(C2(O)C(=O)Nc3ccc(Br)cc32)CC1 (stereo not given)	4.4	0.1	-2.0	3.2	3.4	-6.0	nt	nt
COc1ccccc1C(=O)NC1CCCCN(Cc2cccc(F)c2)C1=O (stereo not given)	nt	nt	1.2	nt	nt	nt	nt	nt
CCC1Oc2ccccc2N(CC(=O)NC2CCCCC2)C1=O (stereo not given)	-5.3	0.1	3.4	-0.5	1.1	-13.2	nt	nt
COc1ccc(-c2ccc(C(=O)NCCN(C)C)c3occc23)c(C)c1	6.2	nt	0.3	nt	33.1*	nt	32.9*	24.7*
COc1ccc2cc(C(=O)C3CCCN(C(=O)c4cnn(C(C)C)c4)C3)ccc2c1 (stereo not given)	13.5	0.3	4.8	-6.2	105.0*	-25.2	49.6*	39.3*
N=c1c(C(=O)NCC2CCCO2)cc2c(=O)n3ccccc3nc2n1Cc1ccco1 (stereo not given)	10.4	1.6	-41.5	4.3	27.6*	-20.1	+	191.5*
COc1cccc(OC)c1NC(=O)OC1CCC12CCC(c1ccccc1)CC2 (stereo not given)	nt	nt	2.1	nt	nt	nt	nt	nt
O=C(NNC(=O)c1cccc2ccccc12)c1ccc(-c2ccccc2)cc1	-3.7	-0.4	2.8	-1.2	12.3	-24.7	nt	nt
CCOC(=O)Cc1nc(N2CCN(Cc3cccc4c3OCO4)CC2)c2c(C)c(C(=O)OCC)sc2n1	nt	nt	-1.9	nt	nt	nt	nt	nt
CN(C)c1ncccc1-c1nc2ccccc2s1	12.9	-0.1	-2.5	-2.7	30.3*	-16.8	30.6*	17.2*
CCCCNC(=S)N(CCN(CC)CC)Cc1cc2cc3c(cc2[nH]c1=O)OCCO3	-4.6	0.2	4.2	-0.3	16.7	-17.8	nt	nt
Fc1cc(F)c2nc(Nc3nc4cc5c(cc4s3)OCO5)sc2c1	10.6	-1.2	8.9	-20.9	32.4*	-59.5	84.4*	66.1*
CN1CCN(CCCNC(=O)c2ccc(/C=C3\Oc4ccccc4N(Cc4ccccc4F)C3=O)cc2)CC1	17.4	-1.1	-12.0	-11.4	54.9*	-10.4	-0.6	-3.7
COc1ccc2cc(C(=O)C3CCCN(C(=O)c4csnn4)C3)ccc2c1 (stereo not given)	25.6	-2.0	2.1	-5.1	95.8*	-13.2	43.8*	35.0*
COc1ccc(-c2cc(=O)c3ccc(O)cc3o2)cc1OC	25.0	nt	-11.6	nt	54.3*	nt	6.3	3.6
CC1CCCCN1c1nc(-c2ccncc2)nc2ccccc12 (stereo not given)	21.7	7.9	-10.9	6.2	-3.3	-12.2	nt	nt
SMILES	GDH-TPI counter-1	PfHsp40 yeast	PrPC TRFRET	BJeLR viability	Mtb FBA inh	PrP UTR inh	Mtb FBA inh conf	GDH-TPI counter-2	others
CCOC(=O)c1[nH]c2ccc(OC)cc2c1NC(=O)c1ccccc1C(=O)O	1.1	0.0	-3.9	-1.5	30.2*	-36.4	31.2*	31.4*
CC(C)Oc1ccc(CN2CCC2(C)C(=O)NCc2cccc3ccccc23)cc1 (stereo not given)	9.7	nt	9.9	nt	5.6	nt	nt	nt
COc1cc2[nH]c3c(=O)n(N)c(=O)[nH]c3c2cc1OC	11.2	0.4	0.8	7.5	34.2*	-7.6	1.4	-3.7
CCOc1ccccc1NC(=O)CN(c1ccc(OC)cc1OC)S(=O)(=O)c1ccccc1[N+](=O)[O-]	5.7	0.3	4.1	-6.6	-1.8	-65.9	nt	nt
Cc1ccc(-n2nc3ccc(NC(=O)C(C)C)cc3n2)cc1	-1.6	-0.4	-2.6	-3.2	23.0	-69.9	nt	nt
COc1c(C)cc(C(O)c2ncc(-c3ccccc3C(F)(F)F)[nH]2)cc1C (stereo not given)	0.9	nt	-2.4	nt	-2.8	nt	nt	nt
Nc1nc(=S)c2[nH]c(=S)[nH]c2[nH]1	18.4	-0.8	-6.2	nt	-0.4	-15.2	nt	nt
COc1ccc2cc(C(=O)C3CCCN(Cc4ccccn4)C3)ccc2c1 (stereo not given)	6.1	-0.2	-3.1	-0.1	40.7*	-11.3	+	+
O=C(CCc1ccccc1)N[C@H]1[C@H](O)CCC[C@@]12C(=O)N(Cc1ccccc1)c1ccc(-c3ccccc3)cc12	nt	nt	-3.8	nt	nt	nt	nt	nt
CCc1cc(=O)oc2cc(C)cc(OC(C)C(=O)NCC(O)c3ccccc3)c12 (stereo not given)	-6.8	1.0	-4.8	-2.0	58.6*	-60.8	+	+
Cc1nc(C(=O)O)cc2c1[nH]c1ccccc12	14.7	-1.1	-0.6	6.4	85.4*	-7.5	+	+
Cc1cc(C)c(C(O)c2ncc(-c3cccc4ccccc34)[nH]2)c(C)c1 (stereo not given)	14.3	nt	5.2	nt	57.0*	nt	89.2*	69.0*
CSc1nnc(-c2cccn(Cc3cccc(Cl)c3)c2=O)o1	0.9	1.4	-5.5	22.2	87.1*	-4.6	+	+
COc1ccc2[nH]c(C(=O)O)c(CCC(=O)O)c2c1	-0.6	-0.6	-1.5	2.4	41.5*	-11.5	77.9*	59.0*
COc1ccc(-c2ccc(OC)cc2C(=O)O)cc1	-15.2	1.2	-4.7	4.1	4.4	-13.5	nt	nt
O=C(Nc1cccnc1)c1cc2c(s1)-c1ccccc1OC2	37.1*	5.3	-7.2	8.0	73.4*	-21.7	70.7*	53.6*
